Measurements taken from PubChem BioAssay (EPA / NIEHS).
Inconclusive results are not listed. Activity calls are given as the source filed them. How the source made its calls: active means hit-call score of the fitted dose curve at least 0.9, where 1 is the maximum; inconclusive means response in the unintended direction; inactive means score below 0.9.

read-out: alkyl and aryl transferase (GSTA2), GSTA2 (gene 2939); experiment: CLD_GSTA2_24hr: CellzDirect (CLD) Gene Expression Assay for alkyl and aryl transferase (GSTA2) at 24 hours (AID 2283693)
Description: CLD_24hr is a cell-based, multiplexed-readout assay that uses hepatocyte, a human liver primary cell, with measurements taken at 24 hours after chemical dosing in a 96-well plate.CLD_GSTA2_24hr is one of 16 assay component(s) measured or calculated from the CLD_24hr assay. It is designed to make measurements of mRNA induction, a form of inducible reporter, as detected with chemiluminescence signals by Quantitative Nuclease Protection Assay (qNPA) technology.Data from the assay component CLD_GSTA2_24hr was analyzed at the endpoint, CLD_GSTA2_24hr, in the positive analysis fitting direction relative to DMSO as the negative control and baseline of activity. Using a type of inducible reporter, gain-of-signal activity can be used to understand changes in the reporter gene as they relate to the gene GSTA2. Furthermore, this assay endpoint can be referred to as a primary readout. To generalize the intended target to other relatable targets, this assay endpoint is annotated to the transferase intended target family, where subfamily is alkyl and aryl transferase.
Human hepatocyte cultures were treated daily for two consecutive days with fresh dosing solutions containing appropriate concentrations of the 320 ToxCast chemicals (chemical identities were blinded to CellzDirect and other ToxCast collaborators), vehicle control (0.2% DMSO), and positive control inducers as summarized in Table 1. Due to the large number of treatment groups and chemicals examined, the ToxCast chemicals were divided into two groups (spanning two independent cultures of hepatocytes from separate donor preparations (Hu778: ToxCast plates 1 and 2; Hu776: ToxCast plates 3 and 4). Each preparation of human hepatocyte cultures was treated with respective vehicle control, medium only control, set of six positive controls/reference chemicals for the five hepatic receptor pathways, and a subset of eight of the ToxCast chemicals (indoxacarb, pyrithiobac-sodium, norflurazon, cyhalofop-butyl, methomyl, thiram, acetochlor, and propiconazole). These replicate data, coupled with internal replicates designed within the blinded ToxCast chemical library, provided additional data to evaluate interindividual differences between hepatocyte preparations and their potential impact on chemical profiles.Cell morphology and integrity were evaluated using phase-contrast microscopy as an indicator of hepatocyte cell health (Tyson & Green, 1987). Cultures for each treatment group (i.e., media, vehicle [0.2% DMSO], positive control inducers [multiple concentrations], and the ToxCast chemicals [multiple concentrations]) were observed and cell morphology was assessed relative to vehicle control cultures at each harvest time point (0, 6, 24, or 48 h). […] Images were evaluated at the conclusion of the study to assess changes in cell integrity and account for the effects of chemical exposure on uncharacteristic changes in concentration-dependent gene expression profiles. The results from these determinations of apparent cytotoxicity were annotated (yes/no) alongside the corresponding qNPA data for reference.At the conclusion of each treatment period, hepatocyte cultures (96-well) were washed with 1 volume of HBSS, lysed by addition of 25 ul ArrayPlate lysis buffer (HTG, Tucson, AZ), and 70 ul/well of Denaturation Oil, denatured by incubation at 95C for 10 min, and frozen at approximately -70C until analysis by nuclease protection assay (qNPA) (Roberts et al., 2007). For qNPA analysis, cell lysates were thawed at 50C for approximately 30 min, qNPA probes were added, and samples were incubated at 95C for 10 min to begin the detection process by denaturing the target RNA, dissociating the duplexes and secondary structure hybridization. At the conclusion of the hybridization period, S1 nuclease reagent was added to each sample to digest all nonprotected nucleotides at 50C for 60-90 min. […]

Row | SMILES | outcome
1 | CC(C)C1(C)N=C(c2nc3ccccc3cc2C(=O)O)NC1=O (configuration not stated) | inactive
2 | CO/C=C(/C(=O)OC)c1ccccc1Oc1cc(Oc2ccccc2C#N)ncn1 | inactive
3 | CCCCC(CC)COC(=O)c1ccccc1C(=O)OCC(CC)CCCC (configuration not stated) | inactive
4 | COc1ccc(C(c2ccc(OC)cc2)C(Cl)(Cl)Cl)cc1 | inactive
5 | COc1cnc(OC)n2nc(NS(=O)(=O)c3c(OCC(F)F)cccc3C(F)(F)F)nc12 | inactive
6 | Fc1ccc(Oc2ccnc3cc(Cl)cc(Cl)c23)cc1 | inactive
7 | COc1nc(C)nc(NC(=O)NS(=O)(=O)c2ccccc2Cl)n1 | inactive
8 | O=C(O)c1nc(Cl)ccc1Cl | inactive
9 | OC(c1ccc(Cl)cc1)(c1cncnc1)c1ccccc1Cl (configuration not stated) | inactive
10 | CC1COC(Cn2cncn2)(c2ccc(Oc3ccc(Cl)cc3)cc2Cl)O1 (configuration not stated) | inactive
11 | N#Cc1nn(-c2c(Cl)cc(C(F)(F)F)cc2Cl)c(N)c1S(=O)C(F)(F)F (configuration not stated) | inactive
12 | CCc1nn(C)c(C(=O)NCc2ccc(C(C)(C)C)cc2)c1Cl | inactive
13 | CCOC(=O)CC(SP(=S)(OC)OC)C(=O)OCC (configuration not stated) | inactive
14 | CCCCNC(=O)OCC#CI | inactive
15 | CCNc1nc(Cl)nc(NC(C)C)n1 | inactive
16 | Cc1c(F)c(F)c(COC(=O)C2C(/C=C(\Cl)C(F)(F)F)C2(C)C)c(F)c1F (configuration not stated) | inactive
17 | CN(C)C(=S)SSC(=S)N(C)C | inactive
18 | N#CC(CCc1ccc(Cl)cc1)(Cn1cncn1)c1ccccc1 (configuration not stated) | inactive
19 | CCCCNC(=O)n1c(NC(=O)OC)nc2ccccc21 | inactive

Row | SMILES | outcome
20 | C=CCC1=C(C)[C@@H](OC(=O)[C@@H]2[C@@H](C=C(C)C)C2(C)C)CC1=O | inactive
21 | CCOC(=O)C(Cl)Cc1cc(-n2nc(C)n(C(F)F)c2=O)c(F)cc1Cl (configuration not stated) | inactive
22 | N#Cc1cc(Br)c(O)c(Br)c1 | inactive
23 | Oc1ccccc1-c1ccccc1 | inactive
24 | CCNc1nc(Cl)nc(NCC)n1 | inactive
25 | CNC(=O)ON=CC(C)(C)SC | inactive
26 | CC(C)(C)c1ccc(CSc2cnn(C(C)(C)C)c(=O)c2Cl)cc1 | inactive
27 | CS/C(C)=N/OC(=O)N(C)SN(C)C(=O)O/N=C(\C)SC | inactive
28 | C=CCC1=C(C)C(OC(=O)C2C(C=C(C)C)C2(C)C)CC1=O (configuration not stated) | inactive
29 | COC(=O)C(C)Oc1ccc(Oc2ccc(Cl)cc2Cl)cc1 (configuration not stated) | inactive
30 | COP(=S)(OC)Oc1nc(Cl)c(Cl)cc1Cl | inactive
31 | CCCCOC(=O)c1ccccc1C(=O)OCCCC | inactive
32 | COc1nc(C)nc(NC(=O)NS(=O)(=O)c2ccccc2CCC(F)(F)F)n1 | inactive
33 | COC(=O)N(OC)c1ccccc1COc1ccn(-c2ccc(Cl)cc2)n1 | inactive
34 | COC(=O)c1ccccc1C(=O)OC | inactive
35 | CC(Oc1ccc(Cl)cc1Cl)C(=O)O (configuration not stated) | inactive
36 | Cc1ccc(-c2c(Cl)nc(C#N)n2S(=O)(=O)N(C)C)cc1 | inactive
37 | C#CCOS(=O)OC1CCCCC1Oc1ccc(C(C)(C)C)cc1 (configuration not stated) | inactive
